# Assay results: ChEMBL document CHEMBL3988442, “University of Dundee, Small-Polar-MMV Screening Library” (2021)
# For some assays here: Measured potencies and affinities stand elsewhere.
# Key:
# Design in all cases: scale not given: direction of the effect not stated beside the values
# [1] = molecular target: Protein translocase subunit SecA (Escherichia coli (strain K12)) (UniProt P10408); experiment: Assay to Identify E. coli SecA ATPase Inhibitors; assay type: functional; details: 30 µM
# [2] = molecular target: T1, Ubiquitin-activating enzyme e1, putative (Leishmania donovani (strain BPK282A1)) (UniProt E9BSI1); experiment: Leishmania donovani Ubiquitin Activating Enzyme (LdE1); assay type: functional; details: 30 µM
# T1 sequence (whole entry): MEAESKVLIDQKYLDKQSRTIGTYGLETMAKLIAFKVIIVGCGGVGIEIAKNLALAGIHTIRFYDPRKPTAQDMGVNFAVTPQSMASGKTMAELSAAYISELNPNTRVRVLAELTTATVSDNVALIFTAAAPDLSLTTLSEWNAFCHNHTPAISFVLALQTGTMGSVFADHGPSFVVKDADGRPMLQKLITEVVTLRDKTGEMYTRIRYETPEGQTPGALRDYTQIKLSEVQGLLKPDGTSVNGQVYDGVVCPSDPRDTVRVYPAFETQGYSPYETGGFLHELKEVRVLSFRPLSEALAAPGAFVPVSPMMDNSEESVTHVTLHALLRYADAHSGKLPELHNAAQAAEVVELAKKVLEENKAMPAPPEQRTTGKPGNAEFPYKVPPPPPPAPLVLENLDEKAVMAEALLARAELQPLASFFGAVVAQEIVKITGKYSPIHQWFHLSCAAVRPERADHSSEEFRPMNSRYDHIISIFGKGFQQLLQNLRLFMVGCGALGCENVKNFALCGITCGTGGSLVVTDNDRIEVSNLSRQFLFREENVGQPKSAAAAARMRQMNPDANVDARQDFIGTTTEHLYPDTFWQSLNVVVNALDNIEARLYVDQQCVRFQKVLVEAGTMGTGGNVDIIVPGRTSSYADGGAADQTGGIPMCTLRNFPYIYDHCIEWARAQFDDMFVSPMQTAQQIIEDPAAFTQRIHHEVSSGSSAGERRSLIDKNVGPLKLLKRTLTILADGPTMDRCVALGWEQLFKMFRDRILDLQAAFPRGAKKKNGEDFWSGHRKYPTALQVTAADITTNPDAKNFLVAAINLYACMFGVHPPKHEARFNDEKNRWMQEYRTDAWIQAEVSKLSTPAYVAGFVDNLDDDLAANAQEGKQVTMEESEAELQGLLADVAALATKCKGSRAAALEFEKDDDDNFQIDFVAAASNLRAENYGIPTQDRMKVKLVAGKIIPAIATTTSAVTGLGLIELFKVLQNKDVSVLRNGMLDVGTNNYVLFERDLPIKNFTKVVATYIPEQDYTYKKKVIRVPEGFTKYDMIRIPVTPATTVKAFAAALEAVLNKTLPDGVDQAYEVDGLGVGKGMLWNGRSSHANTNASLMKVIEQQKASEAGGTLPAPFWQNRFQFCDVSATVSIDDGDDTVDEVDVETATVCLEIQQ
# [3] = molecular target: AMP-activated protein kinase, AMPK (Homo sapiens) (UniProt P54646+O43741+P54619+Q9UGJ0+Q9Y478+Q13131+Q9UGI9); experiment: AMP-dependent Kinase enzyme assay. An in vitro enzyme assay that detects ADP turnover that is directly proportional to AMPK activity. This uses naive AMPK that is activated during the assay with MK-8722; assay type: functional; details: 30 µM
# [4] = molecular target: Sialic acid-binding Ig-like lectin 9 (Homo sapiens) (UniProt Q9Y336); experiment: Hs-Siglec9 ALPHAscreen SOP 20170721; details: 10 µM
# Trypanosoma cruzi = experiment: Trypanosoma cruzi phosphomannomutase and mannose-1-phosphate guanylyltransferase assay; assay type: functional; details: 10 µM
# [5] = molecular target: T2, Arginase-2, mitochondrial (Homo sapiens) (UniProt P78540); experiment: in vitro enzyme assay to detect the production of urea directly proportional to the activity of Arginase II; assay type: functional; details: 33.3 µM; further: in the data most compounds retested in dose-response had high values
# T2 sequence (whole entry): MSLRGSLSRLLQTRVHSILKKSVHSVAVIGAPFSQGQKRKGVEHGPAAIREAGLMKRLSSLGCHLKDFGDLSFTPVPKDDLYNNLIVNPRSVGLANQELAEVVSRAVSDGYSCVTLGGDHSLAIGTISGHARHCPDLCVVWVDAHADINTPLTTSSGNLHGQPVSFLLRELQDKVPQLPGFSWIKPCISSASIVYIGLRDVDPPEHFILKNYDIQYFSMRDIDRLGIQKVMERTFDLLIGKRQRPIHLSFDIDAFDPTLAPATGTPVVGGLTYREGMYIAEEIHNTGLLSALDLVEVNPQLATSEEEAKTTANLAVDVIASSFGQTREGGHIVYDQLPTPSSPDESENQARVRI
# [6] = molecular target: T3, Proteasome subunit beta (Trypanosoma cruzi) (UniProt O96673); experiment: Trypanosoma cruzi proteasome chymotrypsin-like activity (TcProtChymo) assay.; further: in the data most compounds retested in dose-response had high values; assay type: functional; details: 9.37 µM
# T3 sequence (whole entry): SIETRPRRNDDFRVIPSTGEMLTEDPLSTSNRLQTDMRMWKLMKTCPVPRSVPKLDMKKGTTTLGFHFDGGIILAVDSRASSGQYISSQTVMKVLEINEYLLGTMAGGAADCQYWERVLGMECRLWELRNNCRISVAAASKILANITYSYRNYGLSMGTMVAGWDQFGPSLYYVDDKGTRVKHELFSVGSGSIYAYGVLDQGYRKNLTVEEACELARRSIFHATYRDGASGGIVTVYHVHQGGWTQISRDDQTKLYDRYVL
# Homo sapiens = organism: Homo sapiens; experiment: To identify inhibition of the IFN signalling (Jak-Stat) pathway via expression of an eGFP reporter gene under the control of an IFN-stimulated response element (ISRE) containing MxA promoter.; assay type: functional; details: 30 µM
# [7] = molecular target: T4, Tyrosyl-tRNA synthetase, putative (Trypanosoma cruzi (strain CL Brener)) (UniProt Q4DSP6); experiment: Trypanosoma cruzi tyrosyl tRNA synthetase (TcYRS) _High Tyrosine SOP; assay type: functional; details: 30 µM; further: in the data most compounds retested in dose-response had high values
# T4 sequence (whole entry): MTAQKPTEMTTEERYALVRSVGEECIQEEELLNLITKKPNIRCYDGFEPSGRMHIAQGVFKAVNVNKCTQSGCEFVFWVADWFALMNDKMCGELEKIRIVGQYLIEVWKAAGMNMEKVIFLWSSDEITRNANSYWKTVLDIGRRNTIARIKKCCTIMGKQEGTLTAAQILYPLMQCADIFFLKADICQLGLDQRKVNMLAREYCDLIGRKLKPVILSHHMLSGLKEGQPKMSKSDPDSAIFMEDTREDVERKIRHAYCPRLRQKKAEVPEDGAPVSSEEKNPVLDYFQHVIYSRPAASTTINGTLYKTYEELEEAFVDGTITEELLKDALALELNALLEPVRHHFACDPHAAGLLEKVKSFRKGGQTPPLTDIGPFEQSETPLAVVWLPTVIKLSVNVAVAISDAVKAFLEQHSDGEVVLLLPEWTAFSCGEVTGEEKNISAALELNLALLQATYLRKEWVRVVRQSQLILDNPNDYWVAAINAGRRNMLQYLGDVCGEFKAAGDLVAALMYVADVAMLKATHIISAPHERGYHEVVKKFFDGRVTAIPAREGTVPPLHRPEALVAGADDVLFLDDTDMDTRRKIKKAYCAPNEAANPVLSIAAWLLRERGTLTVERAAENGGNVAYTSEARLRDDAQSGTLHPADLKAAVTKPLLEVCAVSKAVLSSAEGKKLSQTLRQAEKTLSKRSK
# [8] = molecular target: T4, Tyrosyl-tRNA synthetase, putative (Trypanosoma cruzi (strain CL Brener)); experiment: Trypanosoma cruzi tyrosyl tRNA synthetase (TcYRS) SOP; assay type: functional; details: 30 µM
# [9] = molecular target: Chromo domain-containing protein 1 (Saccharomyces cerevisiae (strain ATCC 204508 / S288c) (Baker's yeast)) (UniProt P32657); experiment: ScCHD-1 Enzyme Inhibition Assay; assay type: functional; details: 30 µM; further: in the data most compounds retested in dose-response had high values
# Sequence of Chromo domain-containing protein 1 (Saccharomyces cerevisiae (strain ATCC 204508 / S288c) (Baker's yeast)) (P32657 whole entry, the tested form may be a part): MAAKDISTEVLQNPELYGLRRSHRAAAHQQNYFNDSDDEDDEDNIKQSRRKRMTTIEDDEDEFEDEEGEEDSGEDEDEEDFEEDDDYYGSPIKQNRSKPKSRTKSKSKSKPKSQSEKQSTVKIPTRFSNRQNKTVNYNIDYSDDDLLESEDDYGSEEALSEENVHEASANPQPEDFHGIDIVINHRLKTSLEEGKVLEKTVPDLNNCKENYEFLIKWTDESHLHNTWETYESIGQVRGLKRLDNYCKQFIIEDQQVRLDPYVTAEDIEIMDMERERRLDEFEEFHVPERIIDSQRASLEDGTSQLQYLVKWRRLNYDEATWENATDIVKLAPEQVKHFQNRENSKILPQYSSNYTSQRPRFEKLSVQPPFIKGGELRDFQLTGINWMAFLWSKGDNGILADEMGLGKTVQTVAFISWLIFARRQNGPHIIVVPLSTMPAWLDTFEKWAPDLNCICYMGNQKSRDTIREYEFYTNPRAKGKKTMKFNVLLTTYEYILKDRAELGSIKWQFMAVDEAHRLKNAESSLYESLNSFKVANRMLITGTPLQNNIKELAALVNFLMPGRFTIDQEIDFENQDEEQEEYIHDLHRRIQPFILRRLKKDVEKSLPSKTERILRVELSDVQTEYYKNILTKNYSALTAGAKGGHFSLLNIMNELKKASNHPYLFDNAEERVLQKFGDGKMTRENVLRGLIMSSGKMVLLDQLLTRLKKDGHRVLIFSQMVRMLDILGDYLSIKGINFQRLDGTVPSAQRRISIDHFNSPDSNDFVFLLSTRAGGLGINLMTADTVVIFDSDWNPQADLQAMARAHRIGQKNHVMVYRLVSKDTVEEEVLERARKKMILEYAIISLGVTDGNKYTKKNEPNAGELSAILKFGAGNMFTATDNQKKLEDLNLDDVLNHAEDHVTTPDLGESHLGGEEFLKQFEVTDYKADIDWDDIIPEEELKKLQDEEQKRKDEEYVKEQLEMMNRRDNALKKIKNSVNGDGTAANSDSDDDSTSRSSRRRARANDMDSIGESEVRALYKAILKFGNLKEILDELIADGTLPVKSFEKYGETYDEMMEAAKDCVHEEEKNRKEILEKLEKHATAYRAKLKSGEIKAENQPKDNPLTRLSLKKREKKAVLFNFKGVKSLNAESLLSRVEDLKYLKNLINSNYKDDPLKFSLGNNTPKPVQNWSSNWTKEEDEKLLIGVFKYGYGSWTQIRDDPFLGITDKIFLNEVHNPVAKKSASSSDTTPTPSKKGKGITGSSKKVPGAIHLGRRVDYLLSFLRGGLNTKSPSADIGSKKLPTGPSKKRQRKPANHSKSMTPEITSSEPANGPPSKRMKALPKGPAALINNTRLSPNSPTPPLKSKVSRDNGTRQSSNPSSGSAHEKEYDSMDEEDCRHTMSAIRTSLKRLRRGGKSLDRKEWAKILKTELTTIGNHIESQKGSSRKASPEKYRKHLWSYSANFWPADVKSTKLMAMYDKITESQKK
# Sequence of Protein translocase subunit SecA (Escherichia coli (strain K12)) (P10408 whole entry): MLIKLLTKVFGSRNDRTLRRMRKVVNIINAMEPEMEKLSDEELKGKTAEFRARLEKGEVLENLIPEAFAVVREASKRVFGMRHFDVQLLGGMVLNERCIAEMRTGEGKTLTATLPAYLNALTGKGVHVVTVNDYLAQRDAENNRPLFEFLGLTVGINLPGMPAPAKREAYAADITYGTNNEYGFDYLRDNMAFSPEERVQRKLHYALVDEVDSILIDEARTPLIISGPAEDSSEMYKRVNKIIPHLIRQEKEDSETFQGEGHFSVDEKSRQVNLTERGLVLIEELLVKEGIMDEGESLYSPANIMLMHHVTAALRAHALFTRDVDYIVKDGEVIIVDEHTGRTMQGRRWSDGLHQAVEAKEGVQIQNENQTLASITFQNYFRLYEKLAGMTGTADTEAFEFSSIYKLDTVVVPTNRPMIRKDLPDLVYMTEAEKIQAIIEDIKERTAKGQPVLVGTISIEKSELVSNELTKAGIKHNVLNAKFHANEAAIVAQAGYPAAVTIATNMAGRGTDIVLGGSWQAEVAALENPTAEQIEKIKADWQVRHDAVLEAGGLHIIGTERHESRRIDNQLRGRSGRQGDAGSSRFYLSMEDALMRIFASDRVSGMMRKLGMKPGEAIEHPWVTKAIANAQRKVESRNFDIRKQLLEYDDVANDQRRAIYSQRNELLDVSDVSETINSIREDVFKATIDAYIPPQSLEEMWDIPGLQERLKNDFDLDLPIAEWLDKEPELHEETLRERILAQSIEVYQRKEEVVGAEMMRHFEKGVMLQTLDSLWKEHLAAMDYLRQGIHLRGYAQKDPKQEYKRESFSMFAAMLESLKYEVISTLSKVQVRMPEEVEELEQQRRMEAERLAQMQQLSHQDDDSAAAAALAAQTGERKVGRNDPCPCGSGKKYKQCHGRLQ
# Sequence of Sialic acid-binding Ig-like lectin 9 (Homo sapiens) (Q9Y336 whole entry): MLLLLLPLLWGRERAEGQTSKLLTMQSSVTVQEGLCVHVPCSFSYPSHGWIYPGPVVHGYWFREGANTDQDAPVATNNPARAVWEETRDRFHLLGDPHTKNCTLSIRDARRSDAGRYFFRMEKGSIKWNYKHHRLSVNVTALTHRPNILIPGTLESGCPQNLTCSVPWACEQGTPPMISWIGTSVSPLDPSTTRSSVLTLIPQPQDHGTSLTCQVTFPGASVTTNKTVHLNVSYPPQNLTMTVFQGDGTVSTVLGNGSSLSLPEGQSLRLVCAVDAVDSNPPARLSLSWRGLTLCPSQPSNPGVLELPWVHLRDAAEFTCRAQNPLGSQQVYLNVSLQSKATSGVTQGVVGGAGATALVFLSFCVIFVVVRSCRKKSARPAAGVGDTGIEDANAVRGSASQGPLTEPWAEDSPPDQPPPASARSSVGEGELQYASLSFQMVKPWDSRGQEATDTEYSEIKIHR
SMILES,Percent Effect [1] [%],Percent Effect [2] [%],Percent Effect [3] [%],Percent Effect [4] [%],Percent Effect (Trypanosoma cruzi) [%],Percent Effect [5] [%],Percent Effect [6] [%],Percent Effect (Homo sapiens) [%],Percent Effect [7] [%],Percent Effect [8] [%],Percent Effect [9] [%]
Cc1cccc(CN2CCc3c(nc(N4CCC(C)CC4)[nH]c3=O)C2)n1,-4.27,4.05,14.3,2.26,4.15,-0.696,5.3,-12.8,8.6,14.3,-8.43
COCc1cncc2c1CCN(C(=O)c1ccc(C)o1)C2,-3.33,10.7,1.34,-0.678,-4.63,-60,6.33,-0.987,4.17,5,-6.41
COCCN1CCc2cc(C(=O)N(C)C)c(NCC3CC3)nc2CC1,-8.99,2.7,1.27,-1.99,-5.38,-1.24,8.5,-19.8,2.15,11.1,-0.0365
Cn1cc(CN2CCc3onc(COc4cccnc4)c3C2)cn1,6.35,14.7,17.2,-10.2,-9.43,-5.11,16.6,11.8,0,5.13,-10.7
CC(O)CN1CCN(C(=O)c2cn(-c3ccccc3Cl)nn2)CC1 (stereo not given),-1.74,10.8,-3.04,16.5,2.44,5.71,4.21,-2.08,3.23,13.6,-4.02
CNc1cc2c(nn1)CCN(C(=O)C1CCCc3ccccc31)C2 (stereo not given),-1.49,7.59,-8.51,1.73,-4.44,4.18,-2.38,8.64,5.42,3.8,-3.47
C=Cc1ccc(C(=O)N2CCCC(Nc3ccc(F)cc3)C2)cc1 (stereo not given),-3.33,8.11,2.02,27.7,7.72,0.952,3.97,2.82,2.65,19.5,-11.2
CC(=O)N1CCN(CCNS(=O)(=O)c2ccc(C)c(F)c2)CC1,-5.17,18.4,-1.98,-13.7,3.41,1.18,7.96,3.39,-1.06,13,-13.1
COc1ccc(OCCNCCn2cccn2)cc1,1.21,1.27,-2.53,10.8,-1.95,7.1,6.69,6.41,-1.04,2.53,-1.82
COc1ccc(NC(=O)c2ccc[nH]2)c(N2CCN(C(C)=O)CC2)n1,-1.32,10.8,-4.59,-2.38,0.781,37.1,7.18,-7.2,6.93,13.4,-6.01
